# Source: PubChem (National Center for Advancing Translational Sciences (NCATS))
# Compounds with a hit are over-represented: about 19% of the library has one in this group of screens.
# TDP1 cell CPT: DT40-hTDP1 cell growth loss with CPT; Potency, µM (top dose mostly 46.2 µM), inactives show at the top dose activity change, negative = growth inhibition, actives largely listed as inhibitors; chicken DT40 Tdp1-/-;hTDP1 cells + 20 nM CPT, ATP luminescence, 48 h; AID 686979; actives 12% (n = 420,000); also: potency is read from the fitted curve at half-maximal effect; nearly all actives have a fitted effect of over 55% in size
#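 Chicken DT40 Tdp1-/- cells complemented with human TDP1, 400 cells/well, exposed to compounds plus 20 nM camptothecin for at least 48 h at 37 C; viability read as ATP content by CellTiter-Glo luminescence.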
# IL-1B inflam inh: inflammasome signaling inhibition, IL-1 beta readout; THP-1 LPS/ATP IL-1B secretion, AlphaLISA, 16 h; hits give low values; activity change, % at 57.5 µM; actives 4.7% (n = 360,000); AID 743279; in the data active = activity change below about -50%; inconclusive = mostly about -30% to -49%
#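 Secreted IL-1B measured by AlphaLISA bead assay after 16 h compound exposure of THP-1 cells; compounds (final up to 57.5 uM) added 1 h before LPS (250 ng/mL) and ATP (1.25 mM) stimulation; lower signal means less secretion.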
# HT1080 IDH1KD tx: HT-1080 IDH1 knockdown cell toxicity (counter line); HT-1080 IDH1 knockdown viability, ATP luminescence, 48 h; Potency, µM (titrated, usually from 46.1 µM), without a hit: at the top dose activity, negative = toxicity, most hits filed as cytotoxic; actives 2% (n = 360,000); AID 686971;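 also: potency is read from the fitted curve at half-maximal effect; 0% = DMSO wells and -100% = cell-free medium wells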
#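 IDH1KD HT-1080 cells, 750/well, RPMI + 5% FBS; compound pinned after 2 h settling; 48 h, 37 °C; CellTiter-Glo luminescence; % activity normalised to DMSO and no-cell wells; curves fitted, classed by r2 and efficacy.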
# TDP1 cell noCPT: qHTS for Inhibitors of human tyrosyl-DNA phosphodiesterase 1 (TDP1): qHTS in cells in absence of CPT; DT40 Tdp1-/- hTDP1 cells, no CPT, ATP luminescence, 48 h; Potency, µM (doses to about 46.2 µM), for inactives: top-dose activity change, negative = growth inhibition, actives largely listed as inhibitors; actives 15% (n = 420,000); also: potency is read from the fitted curve at half-maximal effect; nearly all actives have a fitted effect of over 55% in size
#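 Growth of hTDP1-complemented DT40 Tdp1-knockout cells is measured by ATP luminescence after at least 48 hr compound exposure at 37 °C, with DMSO substituting for the 20 nM CPT used in the parallel screen.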
# HT1080NT lethal: kills 2HG-producing HT-1080-NT fibrosarcoma cells. Potency, µM (titrated, usually from 46.1 µM), for inactives: top-dose activity, negative = less viability, actives largely listed as cytotoxic. AID 686970. HT-1080-NT fibrosarcoma viability, CellTiter-Glo ATP luminescence, 48 h. actives 1.6% (n = 360,000);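 also: NT is the 2HG producing partner of a matched IDH1 knockdown line; potency is read from the fitted curve at half-maximal effect; 0% = DMSO-treated cells and -100% = media-only wells without cells; nearly all actives have a fitted effect of over 55% in size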
#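 Fibrosarcoma NT cells, 750 per well in 5% FBS RPMI, were exposed to compound for 48 hours. Viability: CellTiter-Glo luminescence.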
# * = called active by the depositor; ? = inconclusive; . = no result shown; [ ] = another dose, or the depositor's remark. Unless noted, calls follow the shape of the dose curve; as a rule, active = well fitted curve in the direction sought with a large enough effect; inconclusive = small, poorly fitted or top-dose-only effect, or another doubt; inactive = no such curve, though single readings can be large; an effect the other way counts as inactive or inconclusive. Unless noted, % is scaled to controls: 0 for no effect and ±100 for the full control effect.
SMILES,TDP1 cell CPT,IL-1B inflam inh,HT1080 IDH1KD tx,TDP1 cell noCPT,HT1080NT lethal
Cn1c(=O)[nH]c2cc(-c3noc(-c4ccc(Br)cc4)n3)ccc21,-10%,.,.,-8%,.
O=C(Cc1ccccc1)Nc1ccccc1Sc1ccccc1,-6%,9,-20%,1%,0%
COc1cccc(NC(=O)c2sc3nc(C)c(C(=O)Nc4ccc(Cl)cc4)c(-c4ccc(Br)cc4)c3c2N)c1,?,.,.,7.3µM*,.
COc1ccc2nc(-c3ccccc3)[nH]c2c1,?,10,-24%,?,-14%
Cc1cc(NC(=O)c2cnn3c(C(F)F)cc(-c4ccccc4)nc23)no1,15µM*,-12,6%,9.2µM*,-3%
CC(C)Cn1c(N)c(C(=O)COC(=O)Cc2cccc(C(F)(F)F)c2)c(=O)n(C)c1=O,16µM*,11,-5%,21µM*,-13%
CCCCC/C=C\C/C=C\C/C=C\C/C=C\CCCC(=O)O[C@H](COCCCCCCCCCCCCCCCC)COP(=O)([O-])OCC[N+](C)(C)C,7%[4.12 µM],.,.,9%[4.12 µM],.
Cc1ccc(NC(=O)CSc2nc(-c3cccs3)cc(C(F)(F)F)n2)cc1C,7.3µM*,.,.,5.8µM*,.
Oc1cccc(/C=N/N2CCN(C3c4ccccc4-c4ccccc43)CC2)c1,?,-57*,23µM*,?,?
O=C(NCc1ccco1)c1ccc2c(c1)N(Cc1ccc(Cl)cc1)C(=O)c1ccccc1S2=O (configuration not stated),?,.,.,18µM*,.
Cc1ccc(N(C(=O)c2snc(C(N)=O)c2N)C(C(=O)NC2CCCC2)c2ccc(C)o2)cc1 (configuration not stated),?,-77*,-20%,?,-22%
COc1ccc(C(C(=O)NC(C)(C)C)n2c(=O)c(-c3ccco3)nc3ccccc32)cc1 (configuration not stated),?,-18,?,23µM*,-21%
COC(=O)c1[nH]c2ccc(C)cc2c1NC(=O)CN1CCN(Cc2ccccc2)CC1,18µM*,-1,-8%,26µM*,-9%
C=CCN(CC=C)Cc1cc(=O)oc2cc(C)cc(C)c12,?,25,-10%,?,-4%
Cc1ccc(S(=O)(=O)N2CCC(c3nnc(-c4cccc(C)c4)o3)CC2)cc1,3.7µM*,.,.,3.7µM*,.
CCCCOc1ccc(OC(=O)c2cccnc2)cc1,21µM*,-3,?,16µM*,-7%
CCOc1ccccc1NC(=O)c1ccc2c(Cl)c3c(nc2c1)CCC3,-4%,.,.,-19%,.
COc1ccc(CCNC(=O)CSc2nc3[nH]c(=O)cc(O)c3s2)cc1,9%,9,-1%,10%,9%
O=C(/C=C/c1cn(-c2ccccc2)nc1-c1cccnc1)c1ccco1,15µM*,-96*,?,10µM*,?
OCCN1CCN(CC(O)COc2ccc(C34CC5CC(CC(C5)C3)C4)cc2)CC1 (configuration not stated),5.2µM*,-97*,23µM*,5.2µM*,18µM*
Cc1cccc(S(=O)(=O)NNC(=O)Cc2cccn2C)c1,?,-15,20%,-10%,14%
COC(C(=O)Nc1ccc(S(=O)(=O)Nc2ccc(F)cc2)cc1)c1ccccc1 (configuration not stated),?,-101*,?,?,?
OCCCNc1ncnc2c1cnn2-c1ccc(Cl)cc1,-23%,-23,2%,?,9%
COc1ccc(-c2noc(CCC(=O)Nc3cccc(C)c3)n2)cc1,?,23,1%,?,-2%
COC(=O)c1sccc1-n1cccc1C(=O)C(=O)N1CCCC1,-3%,8,19%,-16%,11%
SMILES,TDP1 cell CPT,IL-1B inflam inh,HT1080 IDH1KD tx,TDP1 cell noCPT,HT1080NT lethal
CC1CCCC(NC(=O)CCNC(=O)c2ccccc2Cl)C1C (configuration not stated),6%,2,1%,-11%,7%
CCN(CC)c1ccc(NS(=O)(=O)c2cn(C)c(=O)n(C)c2=O)c(C)c1,6%,21,-1%,3%,-2%
CC12CCC(=O)N1C(C(=O)NNC(=O)c1ccc(F)cc1)CS2 (configuration not stated),3%,-6,-10%,14%,-6%
O=C(C=Cc1ccccc1F)c1ccccc1,?,-65*,?,?,?
O=C(Nc1ccccc1)C1Cc2c(-c3cccc(F)c3)ccnc2O1 (configuration not stated),21µM*,-63*,-16%,?,4%
O=C(NCc1cccc(F)c1)c1cccc2c1C(=O)c1ccc(N3CCCC3)cc1S2(=O)=O,?,0,0%,12µM*,0%
CCn1c(SCc2nc3ccccc3c(=O)[nH]2)nnc1C(C)NC(=O)c1ccccc1F (configuration not stated),-21%,6,5%,-1%,-3%
O=C(Nc1ccn(CCCN2CCC(N3CCOCC3)CC2)c(=O)n1)OCc1ccccc1,-16%,0,1%,-10%,-3%
Cc1cccc(NC(=O)CSc2nnc(-c3ccco3)c(-c3ccco3)n2)c1C,-7%,-87*,-4%,?,9%
Cc1cc(C)nc(Nc2nc(-c3ccccc3)cs2)n1,-10%,32,-3%,?,-7%
CC(C)c1ccc(/C=C2\SC(=O)N(CC(=O)NCCCn3ccnc3)C2=O)cc1,?,-1,0%,15µM*,-18%
Cc1cc(C)cc(NC(=O)C2CCCN(C(=O)c3cnn(-c4ccccc4)c3-n3cccc3)C2)c1 (configuration not stated),18µM*,.,.,18µM*,.
COc1ccc(NC2C=CS(=O)(=O)C2)c(OC)c1 (configuration not stated),-16%,-61*,-11%,-14%,-7%
COc1c(C)cc(C(=O)C2CCCN(C(=O)/C=C/c3ccccn3)C2)cc1C (configuration not stated),-15%,2,18%,-11%,2%
c1ccc(-c2cc(-c3nc(-c4ccccn4)no3)c3ccccc3n2)cc1,9.2µM*,-15,13%,8.2µM*,1%
Clc1ccc(-c2nc3ccc(Br)cn3c2Cc2ccccc2)cc1,23µM*,18,2%,21µM*,8%
Cc1ccccc1C(=O)NC1(C(F)(F)F)N=C(c2ccccc2)N(Cc2ccccc2)C1=O (configuration not stated),23µM*,.,.,23µM*,.
Fc1ccc(-c2nc3ccc(Br)cn3c2Cc2ccccc2)cc1,?,28,-4%,?,-1%
COC(=O)c1ccccc1N=Nc1c(N)[nH][nH]c1=O,?,-15,-9%,?,2%
Cc1ccc(S(=O)(=O)CCC(=O)OCC(=O)N2c3ccccc3CC2C)cc1 (configuration not stated),8%,2,3%,1%,6%
CCCS(=O)(=O)c1ccc(COC(=O)c2ccc(NC(C)=O)cc2)cc1,?,-23,-14%,-20%,-15%
CCN(CCCNC(=O)c1cc2c(=O)n(C)c3ccccc3c2s1)Cc1ccccc1,15µM*,.,.,21µM*,.
Cc1ccc(C)c(-n2cc(CNCCCn3cccn3)c(-c3ccccc3)n2)c1,23µM*,?,?,21µM*,21µM*
